Source: PubChem BioAssay AID1159580 (chemical genetic matrix, 2015)
The campaign covered roughly 5,500 compounds. About 2,000 (36%) were called active. Another 18% or so got no clear call; they are omitted. No stated cut-off is given here; in the data, active means normalized growth mostly below about 0.91 (no sharp cut-off); inconclusive means no clear call, values can overlap the other calls; inactive means mostly above about 0.92. The list shows a part of the results.

Assay: chemical genetic growth profiling, strain panel (AID 1159580);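 further: tested at 20 µM; growth read once vehicle control cultures reached saturation at 30 °C; 1 = growth at the plate median or of vehicle wells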
Details: growth OD

Measured: normalized growth

CC(=O)NO
inactive: S. cerevisiae deletion strains, locus YJL187C, strain SWE1, stronger effect = lower value 0.992 | S. cerevisiae deletion strains, locus YJR043C, strain POL32, stronger effect = lower value 1.07 | S. cerevisiae deletion strains, locus YJR066W, strain TOR1, stronger effect = lower value 0.993 | S. cerevisiae deletion strains, locus YKL009W, strain mrt4, stronger effect = lower value 0.989 | S. cerevisiae deletion strains, locus YKL068W, stronger effect = lower value 0.995 | S. cerevisiae deletion strains, locus YKL085W, strain MDH1 (second series), stronger effect = lower value 0.994 | S. cerevisiae deletion strains, locus YKL085W, strain MDH1, stronger effect = lower value 0.994 | S. cerevisiae deletion strains, locus YKL160W, strain elf1, stronger effect = lower value 0.961 | S. cerevisiae deletion strains, locus YKL190W, strain CNB1, stronger effect = lower value 1 | S. cerevisiae deletion strains, locus YKR001C, strain vps1, stronger effect = lower value 1.02 | S. cerevisiae deletion strains, locus YKR026C, strain gcn3, stronger effect = lower value 0.98 | S. cerevisiae deletion strains, locus YKR091W, strain srl3, stronger effect = lower value 0.985 | S. cerevisiae deletion strains, locus YLL001W, strain dnm1, stronger effect = lower value 0.922 | S. cerevisiae deletion strains, locus YLL026W, stronger effect = lower value 0.988 | S. cerevisiae deletion strains, locus YLL041C, strain sdh2, stronger effect = lower value 0.988 | S. cerevisiae deletion strains, locus YLR027C, strain aat2, stronger effect = lower value 0.981 | S. cerevisiae deletion strains, locus YLR039C, strain RIC1, stronger effect = lower value 0.711 | S. cerevisiae deletion strains, locus YLR058C, strain SHM2, stronger effect = lower value 0.988 | S. cerevisiae deletion strains, locus YLR102C, strain apc9, stronger effect = lower value 0.996 | S. cerevisiae deletion strains, locus YLR113W, strain HOG1, stronger effect = lower value 0.973 | S. cerevisiae deletion strains, locus YLR221C, strain rsa3, stronger effect = lower value 0.922 | S. cerevisiae deletion strains, locus YLR258W, strain gsy2, stronger effect = lower value 0.964 | S. cerevisiae deletion strains, locus YLR262C, strain YPT6 (second series), stronger effect = lower value 0.986 | S. cerevisiae deletion strains, locus YLR262C, strain YPT6, stronger effect = lower value 0.746 | S. cerevisiae deletion strains, locus YLR268W, strain sec22, stronger effect = lower value 0.965 | S. cerevisiae deletion strains, locus YLR320W, strain mms22, stronger effect = lower value 0.892 | S. cerevisiae deletion strains, locus YLR330W, strain CHS5, stronger effect = lower value 0.996 | S. cerevisiae deletion strains, locus YLR342W, strain FKS1 (second series), stronger effect = lower value 0.901 | S. cerevisiae deletion strains, locus YLR342W, strain FKS1, stronger effect = lower value 0.98 | S. cerevisiae deletion strains, locus YLR357W, strain rsc2, stronger effect = lower value 0.971 | S. cerevisiae deletion strains, locus YLR370C, strain arc18, stronger effect = lower value 0.949 | S. cerevisiae deletion strains, locus YLR371W, strain rom2, stronger effect = lower value 0.987 | S. cerevisiae deletion strains, locus YLR384C, strain iki3, stronger effect = lower value 0.983 | S. cerevisiae deletion strains, locus YLR418C, strain cdc73, stronger effect = lower value 0.851 | S. cerevisiae deletion strains, locus YML016C, strain PPZ1, stronger effect = lower value 0.993 | S. cerevisiae deletion strains, locus YML032C, strain rad52, stronger effect = lower value 0.951 | S. cerevisiae deletion strains, locus YML120C, strain ndi1, stronger effect = lower value 0.948 | S. cerevisiae deletion strains, locus YML124C, strain tub3, stronger effect = lower value 0.995 | S. cerevisiae deletion strains, locus YMR058W, strain fet3, stronger effect = lower value 0.988 | S. cerevisiae deletion strains, locus YMR078C, strain ctf18, stronger effect = lower value 0.991 | S. cerevisiae deletion strains, locus YMR125W, strain sto1, stronger effect = lower value 0.963 | S. cerevisiae deletion strains, locus YMR129W, stronger effect = lower value 0.99 | S. cerevisiae deletion strains, locus YMR205C, strain PFK2, stronger effect = lower value 0.951 | S. cerevisiae deletion strains, locus YMR223W, strain ubp8, stronger effect = lower value 0.968 | S. cerevisiae deletion strains, locus YMR231W, strain pep5, stronger effect = lower value 0.987 | S. cerevisiae deletion strains, locus YMR307W, strain GAS1, stronger effect = lower value 1.17 | S. cerevisiae deletion strains, locus YNL067W, strain RPL9B, stronger effect = lower value 0.949 | S. cerevisiae deletion strains, locus YNL071W, strain lat1, stronger effect = lower value 0.976 | S. cerevisiae deletion strains, locus YNL183C, strain NPR1, stronger effect = lower value 0.968 | S. cerevisiae deletion strains, locus YNL209W, strain ssb2, stronger effect = lower value 0.985 | S. cerevisiae deletion strains, locus YNL233W, strain BNI4, stronger effect = lower value 0.939 | S. cerevisiae deletion strains, locus YNL248C, strain rpa49, stronger effect = lower value 0.956 | S. cerevisiae deletion strains, locus YNL250W, strain rad50, stronger effect = lower value 0.976 | S. cerevisiae deletion strains, locus YNL271C, strain bni1, stronger effect = lower value 0.984 | S. cerevisiae deletion strains, locus YNL298W, strain CLA4, stronger effect = lower value 0.993 | S. cerevisiae deletion strains, locus YNL307C, strain MCK1, stronger effect = lower value 0.978 | S. cerevisiae deletion strains, locus YNL322C, strain KRE1 (second series), stronger effect = lower value 0.957 | S. cerevisiae deletion strains, locus YNR049C, strain mso1, stronger effect = lower value 0.977 | S. cerevisiae deletion strains, locus YNR052C, strain pop2, stronger effect = lower value 0.97 | S. cerevisiae deletion strains, locus YOL012C, strain htz1 0.899 | S. cerevisiae deletion strains, locus YOL147C, strain pex11, stronger effect = lower value 0.992 | S. cerevisiae deletion strains, locus YOR001W, strain rrp6, stronger effect = lower value 1.01 | S. cerevisiae deletion strains, locus YOR061W, strain CKA2, stronger effect = lower value 1 | S. cerevisiae deletion strains, locus YOR069W, strain VPS5, stronger effect = lower value 1.01 | S. cerevisiae deletion strains, locus YOR070C, strain gyp1, stronger effect = lower value 0.979 | S. cerevisiae deletion strains, locus YOR080W, strain dia2, stronger effect = lower value 0.977 | S. cerevisiae deletion strains, locus YOR083W, strain WHI5, stronger effect = lower value 0.962 | S. cerevisiae deletion strains, locus YOR106W, strain vam3, stronger effect = lower value 0.975 | S. cerevisiae deletion strains, locus YOR136W, strain idh2, stronger effect = lower value 0.989 | S. cerevisiae deletion strains, locus YOR144C, strain elg1, stronger effect = lower value 0.996 | S. cerevisiae deletion strains, locus YOR184W, strain ser1, stronger effect = lower value 0.974 | S. cerevisiae deletion strains, locus YOR231W, strain MKK1, stronger effect = lower value 0.992 | S. cerevisiae deletion strains, locus YOR265W, strain rbl2, stronger effect = lower value 0.986 | S. cerevisiae deletion strains, locus YOR270C, strain vph1, stronger effect = lower value 0.944 | S. cerevisiae deletion strains, locus YOR290C, strain snf2, stronger effect = lower value 0.948 | S. cerevisiae deletion strains, locus YOR316C, strain cot1, stronger effect = lower value 0.996 | S. cerevisiae deletion strains, locus YPL051W, strain arl3, stronger effect = lower value 0.985 | S. cerevisiae deletion strains, locus YPL078C, strain atp4, stronger effect = lower value 0.97 | S. cerevisiae deletion strains, locus YPL106C, strain sse1, stronger effect = lower value 0.969 | S. cerevisiae deletion strains, locus YPL240C, strain hsp82, stronger effect = lower value 0.983 | S. cerevisiae deletion strains, locus YPL256C, strain CLN2, stronger effect = lower value 0.994 | S. cerevisiae deletion strains, locus YPR119W, strain clb2, stronger effect = lower value 1 | S. cerevisiae deletion strains, locus YPR141C, strain kar3, stronger effect = lower value 1 | S. cerevisiae deletion strains, locus YPR163C, strain tif3, stronger effect = lower value 0.984 | S. cerevisiae deletion strains, locus YPR167C, strain met16, stronger effect = lower value 0.983 | S. cerevisiae deletion strains, strain wtn01, stronger effect = lower value 0.969 | S. cerevisiae strains, strain wild type, stronger effect = lower value 0.981
